Results on four compounds are retold here after PubChem BioAssay (EPA / NIEHS).

Structures are written as SMILES. Activity calls are given as the source filed them. The calls were made as follows: active = hit-call score of the fitted dose curve at least 0.9, where 1 is the maximum; inactive = score below 0.9.

Common to all, as to details: mRNA level, 48 h; actives raise or lower the signal
Read-out in assay [1]: CYP2C9 (gene 1559)
Nature of the assay: LTEA_HepaRG_CYP2C9: Life Technologies and Expression Analysis (LTEA) Assay for CYP2C9 using HepaRG (AID 2283484). The procedure, abridged:
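Eight-point concentration-response (highest 100 uM, half-log dilutions) in HepaRG cells for 48 h; CYP2C9 expression by qRT-PCR normalized to ACTB, GAPDH, POLR2A. Bidirectional fit, DMSO baseline.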

Read-out in assay [2]: CYP2E1 (gene 1571)
Briefly: LTEA_HepaRG_CYP2E1: Life Technologies and Expression Analysis (LTEA) Assay for CYP2E1 using HepaRG (AID 2283485). Summed up: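 Assay uses 48 h exposure of HepaRG hepatic cells, eight concentrations to 100 uM. Expression of CYP2E1 is quantified by TaqMan qRT-PCR with ACTB, GAPDH and POLR2A normalization; curves fitted in both directions relative to vehicle.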

Read-out in assay [3]: CYP4A11 (gene 1579)
Nature of the assay: LTEA_HepaRG_CYP4A11: Life Technologies and Expression Analysis (LTEA) Assay for CYP4A11 using HepaRG (AID 2283486). Summed up: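 CYP4A11 transcript levels were quantified by TaqMan qRT-PCR after HepaRG human liver cells were treated for 48 hours with test chemicals (top 100 uM, half-log dilutions, 0.5% DMSO). Gain or loss of signal was fitted relative to DMSO.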

Read-out in assay [4]: Cytochrome P450 3A4 (Homo sapiens) (UniProt P08684)
Nature of the assay: LTEA_HepaRG_CYP3A4: Life Technologies and Expression Analysis (LTEA) Assay for CYP3A4 using HepaRG (AID 2283487). Summed up:
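CYP3A4 transcript measured by TaqMan qRT-PCR and normalized to three housekeeping genes after 48 h chemical exposure of human HepaRG cells. Top concentration 100 uM, half-log steps, 0.5% DMSO vehicle; gain or loss fitted against DMSO baseline.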

Read-out in assay [5]: DNA damage-inducible transcript 3 (DDIT3), DDIT3 (gene 1649)
Briefly: LTEA_HepaRG_DDIT3: Life Technologies and Expression Analysis (LTEA) Assay for DNA damage-inducible transcript 3 (DDIT3) using HepaRG (AID 2283488). The procedure, abridged:
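Eight-point concentration-response (100 uM highest, half-log dilutions) in HepaRG, 48 h, duplicate wells. Endpoint: qRT-PCR mRNA, normalized (ACTB, GAPDH, POLR2A), bidirectional fitting with DMSO as baseline.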

Read-out in assay [6]: Pro-epidermal growth factor (Homo sapiens) (UniProt P01133)
Briefly: LTEA_HepaRG_EGF: Life Technologies and Expression Analysis (LTEA) Assay for Epidermal growth factor (EGF) using HepaRG (AID 2283489). The procedure, abridged:
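qRT-PCR readout of EGF transcript after 48 h chemical exposure of HepaRG cells; eight concentrations from 100 uM down in half-log steps, duplicate wells, 0.5% DMSO vehicle. Bidirectional curve fitting against DMSO baseline.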

Read-out in assay [7]: Early growth response protein 1 (EGR1) transcription factor, EGR1 (gene 1958)
Briefly: LTEA_HepaRG_EGR1: Life Technologies and Expression Analysis (LTEA) Assay for Early growth response protein 1 (EGR1) transcription factor using HepaRG (AID 2283490). The procedure, abridged:
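EGR1 expression change in human HepaRG after 48 h chemical exposure, assessed by housekeeping-normalized qRT-PCR; concentration-response up to 100 uM, fitted in both directions against DMSO controls.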

Read-out in assay [8]: Ezrin (EZR), EZR (gene 7430)
Briefly: LTEA_HepaRG_EZR: Life Technologies and Expression Analysis (LTEA) Assay for Ezrin (EZR) using HepaRG (AID 2283491). Summed up: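 HepaRG, 48 h chemical exposure, 8-pt half-log series from 100 uM, 0.5% DMSO vehicle, duplicates. Read-out: EZR mRNA by TaqMan qRT-PCR (Fluidigm array), housekeeping-normalized; bidirectional curve fit vs DMSO baseline.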

Read-out in assay [9]: Cytochrome P450 3A7 (Homo sapiens) (UniProt P24462)
Briefly: LTEA_HepaRG_CYP3A7: Life Technologies and Expression Analysis (LTEA) Assay for CYP3A7 using HepaRG (AID 2283492). Summed up: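 CYP3A7 transcript levels were read by TaqMan qRT-PCR on Fluidigm arrays after 48 h chemical exposure of human HepaRG cells, with housekeeping-gene normalisation. Eight half-log concentrations up to 100 uM in 0.5% DMSO were tested in duplicate.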

Read-out in assay [10]: CYP3A5 (gene 1577)
Briefly: LTEA_HepaRG_CYP3A5: Life Technologies and Expression Analysis (LTEA) Assay for CYP3A5 using HepaRG (AID 2283493). The procedure, abridged:
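Readout was CYP3A5 mRNA by qRT-PCR. HepaRG cultures were exposed for 48 h in serum-free induction medium to chemicals at up to 100 uM, and responses were fitted in both directions relative to DMSO vehicle.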

Read-out in assay [11]: Fatty Acid-Binding Protein 1 (FABP1), FABP1 (gene 2168)
Briefly: LTEA_HepaRG_FABP1: Life Technologies and Expression Analysis (LTEA) Assay for Fatty Acid-Binding Protein 1 (FABP1) using HepaRG (AID 2283494). The procedure, abridged:
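Values reflect bidirectional concentration-response fitting of FABP1 mRNA change against 0.5% DMSO controls. Human HepaRG cultures received eight half-log doses (top 100 uM) for 48 h; expression quantified by TaqMan qRT-PCR with housekeeping-gene normalization.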

Read-out in assay [12]: Cytochrome P450 4A22 (Homo sapiens) (UniProt Q5TCH4)
Briefly: LTEA_HepaRG_CYP4A22: Life Technologies and Expression Analysis (LTEA) Assay for Cytochrome P450 4A22 (CYP4A22) using HepaRG (AID 2283495). The procedure, abridged:
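HepaRG, 48 h post-plating -> serum-free induction medium; dosed 48 h, duplicate, 8 conc. (100 uM top, half-log), 0.5% DMSO. Readout: CYP4A22 mRNA by qRT-PCR, ACTB/GAPDH/POLR2A normalization; gain/loss fit relative to DMSO.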

Read-out in assay [13]: Cytochrome P450 7A1 (Homo sapiens) (UniProt P22680)
Briefly: LTEA_HepaRG_CYP7A1: Life Technologies and Expression Analysis (LTEA) Assay for Cytochrome P450 7A1 (CYP7A1) using HepaRG (AID 2283496). The procedure, abridged: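 Using 0.5% DMSO as vehicle and baseline, chemicals were tested in duplicate over an 8-point range from 100 uM on HepaRG cells for 48 h; qRT-PCR signals were normalised to ACTB, GAPDH and POLR2A.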

Read-out in assay [14]: Glutathione S-Transferase (GSTA2), GSTA2 (gene 2939)
Nature of the assay: LTEA_HepaRG_GSTA2: Life Technologies and Expression Analysis (LTEA) Assay for Glutathione S-Transferase (GSTA2) using HepaRG (AID 2283497). The procedure, abridged:
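Oxidative-stress marker GSTA2 is quantified by TaqMan qRT-PCR in HepaRG cultures treated 48 h across an eight-point range to 100 uM. Expression is normalized to endogenous controls and compared with 0.5% DMSO vehicle.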

Read-out in assay [15]: Glutamate-cysteine ligase catalytic (GCLC), GCLC (gene 2729)
Nature of the assay: LTEA_HepaRG_GCLC: Life Technologies and Expression Analysis (LTEA) Assay for Glutamate-cysteine ligase catalytic (GCLC) using HepaRG (AID 2283498). Summed up:
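Oxidative-stress marker GCLC is measured as mRNA change in human HepaRG liver cells after 48 h chemical treatment in 0.5% DMSO, eight concentrations from 100 uM. Activity is fitted bidirectionally against vehicle.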

Read-out in assay [16]: growth arrest and DNA damage 45 (GADD45G), GADD45G (gene 10912)
Nature of the assay: LTEA_HepaRG_GADD45G: Life Technologies and Expression Analysis (LTEA) Assay for growth arrest and DNA damage 45 (GADD45G) using HepaRG (AID 2283499). Summed up:
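HepaRG, 48 h exposure, top 100 uM, half-log 8-point series, 0.5% DMSO vehicle, duplicates. Readout: GADD45G transcript by qRT-PCR (Fluidigm array), housekeeping-normalised (ACTB/GAPDH/POLR2A). Bidirectional curve fit vs DMSO baseline.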

Read-out in assay [17]: Glutamate-cysteine ligase regulatory (GCLM), GCLM (gene 2730)
Briefly: LTEA_HepaRG_GCLM: Life Technologies and Expression Analysis (LTEA) Assay for Glutamate-cysteine ligase regulatory (GCLM) using HepaRG (AID 2283500). The procedure, abridged:
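In this multiplexed HepaRG gene-expression assay, GCLM mRNA change after 48 h treatment (8 concentrations, max 100 uM) was scored against DMSO by bidirectional curve fitting.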

Read-out in assay [18]: Heat shock 70 kDa protein 1 (HSPA1A), gene 3303
Nature of the assay: LTEA_HepaRG_HSPA1A: Life Technologies and Expression Analysis (LTEA) Assay for Heat shock 70 kDa protein 1 (HSPA1A) using HepaRG (AID 2283502). The procedure, abridged: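 An oxidative-stress marker readout: HepaRG cells treated 48 h in duplicate with an eight-point series (highest 100 uM) had HSPA1A mRNA quantified by TaqMan qRT-PCR. Activity was fitted in both directions using 0.5% DMSO as baseline.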

Read-out in assay [19]: Hypoxia-inducible factor 1-alpha (Homo sapiens) (UniProt Q16665)
Briefly: LTEA_HepaRG_HIF1A: Life Technologies and Expression Analysis (LTEA) Assay for Hypoxia-inducible factor 1 (HIF1A) Trancription factor using HepaRG (AID 2283503).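 Also: HIF1A transcript by TaqMan qRT-PCR normalized to ACTB GAPDH and POLR2A.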 The procedure, abridged:
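Gain- or loss-of-signal HIF1A mRNA changes are fitted against a DMSO baseline. HepaRG cultures receive eight concentrations, highest 100 uM, for 48 h in serum-free induction medium with 0.5% DMSO.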

Read-out in assay [20]: Glutathione S-transferase M3 (GSTM3), GSTM3 (gene 2947)
Nature of the assay: LTEA_HepaRG_GSTM3: Life Technologies and Expression Analysis (LTEA) Assay for Glutathione S-transferase M3 (GSTM3) using HepaRG (AID 2283501). Summed up: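 qRT-PCR read-out of GSTM3 transcript, normalized to three housekeeping genes, from human HepaRG cells after 48 h chemical exposure. Eight-point half-log series, top 100 uM, 0.5% DMSO vehicle; gain or loss fitted relative to DMSO baseline.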

Sequence of Cytochrome P450 3A4 (Homo sapiens) (P08684 whole entry, looked up): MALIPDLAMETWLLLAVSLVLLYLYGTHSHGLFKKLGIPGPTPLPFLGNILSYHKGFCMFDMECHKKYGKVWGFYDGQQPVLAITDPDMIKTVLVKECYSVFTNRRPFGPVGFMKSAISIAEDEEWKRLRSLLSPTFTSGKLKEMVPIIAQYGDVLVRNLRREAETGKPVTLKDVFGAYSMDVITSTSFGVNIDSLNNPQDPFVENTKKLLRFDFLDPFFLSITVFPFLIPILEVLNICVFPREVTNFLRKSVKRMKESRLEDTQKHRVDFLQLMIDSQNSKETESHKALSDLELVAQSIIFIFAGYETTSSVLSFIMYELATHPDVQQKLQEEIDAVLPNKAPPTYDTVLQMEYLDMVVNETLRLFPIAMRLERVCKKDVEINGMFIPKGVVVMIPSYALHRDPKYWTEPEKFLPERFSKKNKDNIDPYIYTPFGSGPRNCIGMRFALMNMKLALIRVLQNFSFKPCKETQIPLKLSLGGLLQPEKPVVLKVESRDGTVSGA
Sequence of Cytochrome P450 3A7 (Homo sapiens) (P24462 whole entry, looked up): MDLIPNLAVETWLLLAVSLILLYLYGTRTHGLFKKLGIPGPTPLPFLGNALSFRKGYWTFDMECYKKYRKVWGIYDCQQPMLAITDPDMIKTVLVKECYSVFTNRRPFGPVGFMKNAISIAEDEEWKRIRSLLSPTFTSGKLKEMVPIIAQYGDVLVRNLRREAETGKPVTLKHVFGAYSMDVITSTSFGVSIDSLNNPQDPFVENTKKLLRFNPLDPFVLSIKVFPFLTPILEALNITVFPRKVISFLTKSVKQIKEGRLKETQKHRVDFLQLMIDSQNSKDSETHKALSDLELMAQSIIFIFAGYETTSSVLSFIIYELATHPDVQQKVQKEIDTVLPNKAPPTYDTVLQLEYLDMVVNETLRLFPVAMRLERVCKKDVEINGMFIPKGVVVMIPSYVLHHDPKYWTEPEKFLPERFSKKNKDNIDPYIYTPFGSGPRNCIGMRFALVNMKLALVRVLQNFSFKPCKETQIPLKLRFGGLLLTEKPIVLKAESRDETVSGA
Sequence of Hypoxia-inducible factor 1-alpha (Homo sapiens) (Q16665 whole entry, looked up): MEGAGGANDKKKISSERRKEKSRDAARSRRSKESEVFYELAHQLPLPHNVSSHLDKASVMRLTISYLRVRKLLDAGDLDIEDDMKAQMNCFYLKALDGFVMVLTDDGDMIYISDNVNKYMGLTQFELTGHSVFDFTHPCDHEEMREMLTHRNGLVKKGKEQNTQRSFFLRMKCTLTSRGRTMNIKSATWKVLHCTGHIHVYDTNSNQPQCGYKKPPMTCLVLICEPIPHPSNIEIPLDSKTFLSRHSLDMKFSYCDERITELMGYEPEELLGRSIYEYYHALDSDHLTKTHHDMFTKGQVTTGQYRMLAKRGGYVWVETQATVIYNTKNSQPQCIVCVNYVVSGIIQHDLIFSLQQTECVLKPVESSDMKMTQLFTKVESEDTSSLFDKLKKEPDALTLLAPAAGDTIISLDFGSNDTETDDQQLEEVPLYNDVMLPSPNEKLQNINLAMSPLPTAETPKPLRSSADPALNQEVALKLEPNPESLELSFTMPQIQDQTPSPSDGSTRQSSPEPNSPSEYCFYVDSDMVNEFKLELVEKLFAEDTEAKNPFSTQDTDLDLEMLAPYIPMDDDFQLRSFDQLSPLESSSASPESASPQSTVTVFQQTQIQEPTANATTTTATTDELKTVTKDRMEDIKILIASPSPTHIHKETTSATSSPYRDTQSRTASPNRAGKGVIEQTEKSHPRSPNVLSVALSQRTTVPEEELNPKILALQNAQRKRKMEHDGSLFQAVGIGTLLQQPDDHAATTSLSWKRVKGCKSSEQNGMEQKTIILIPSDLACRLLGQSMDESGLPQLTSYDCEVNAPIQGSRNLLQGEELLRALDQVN

For the compound `CCC(C)c1ccc(O)cc1` (centres undefined), the result in assay [1], in assay [2], in assay [3], in assay [4], in [5] and in assay [6] was inactive. For the same compound, the result in assay [7], in [8], in [9], in [10], in [11] and in assay [12] was inactive. For the same compound, the call in assay [13], in [14], in [16], in assay [17] and in [18] was inactive. Further, in [15], the AC50 (usually the concentration at which the activity in the assay is half-maximal) was 0.397 µM (active).
For `ClC1=C(Cl)C2(Cl)C3C(Cl)C=CC3C1(Cl)C2(Cl)Cl` (centres undefined), the result in assay [1], in assay [5], in assay [6], in [7], in assay [8] and in assay [9] was inactive. Moreover, the result in [10], in assay [14], in [15] and in assay [16] was inactive. The AC50 in assay [2] was 7.54 µM (active); in assay [3] it was 16.1 µM (active); in assay [4], 0.927 µM (active); in [11], 15.9 µM (active); in assay [12] it was 13.1 µM (active); in assay [13], 13.8 µM (active). The AC50 is 32.1 µM (active) in [17], 24 µM (active) in [18] and 33.8 µM (active) in [19].
`CCCCCCCCCCCCCN1CC(C)OC(C)C1` (centres undefined): the outcome in assay [1], in assay [2], in [3], in assay [4], in assay [5] and in assay [6] was inactive. Further, the result in [7], in [8], in assay [9], in assay [10], in assay [11] and in [12] was inactive. In addition, the call in assay [13], in assay [14], in assay [15], in [16], in assay [17] and in assay [18] was inactive.
`CC(C)(C)OOC(=O)c1ccccc1`: the call in [1], in [2], in assay [3], in assay [4], in assay [5] and in assay [6] was inactive. Also, the compound was classed as inactive in assay [7], in [8], in [9], in [10], in assay [11] and in [12]. Besides, the outcome in assay [13], in assay [14], in [15], in assay [16], in assay [17] and in [20] was inactive. Further, the compound was called inactive in [18].
